# In PMC5540273 (PLoS ONE, 2017):
# Values joined by “and” are separate entries in the source; they are usually repeats but may differ in a detail not shown here. Identical values can stand only once. Like-named read-outs stand apart in the source and are kept apart here.
# Assays:
# [1] = tested on: BUB1; conditions: concentration: 1 μM, replicates: in singlicate, n = 1
# [2] = tested on: CAMK1B; conditions: concentration: 1 μM, replicates: in singlicate, n = 1
# [3] = tested on: CAMK1D; conditions: concentration: 1 μM, replicates: in singlicate, n = 1
# [4] = tested on: CAMK1G; conditions: concentration: 1 μM, replicates: in singlicate, n = 1
# [5] = tested on: CAMK1; conditions: concentration: 1 μM, replicates: in singlicate, n = 1
# [6] = tested on: CAMK2A; conditions: concentration: 1 μM, replicates: in singlicate; n = 1
# [7] = tested on: CAMK2B; conditions: concentration: 1 μM, replicates: in singlicate; n = 1
# [8] = tested on: CAMK2D; conditions: concentration: 1 μM, replicates: in singlicate; n = 1
# [9] = tested on: CAMK2G; conditions: concentration: 1 μM, replicates: in singlicate; n = 1
# [10] = tested on: CAMK4; conditions: concentration: 1 μM, replicates: in singlicate, n = 1
# [11] = tested on: CAMKK1; conditions: concentration: 1 μM, replicates: in singlicate; n = 1
# [12] = tested on: CAMKK2; conditions: concentration: 1 μM, replicates: in singlicate; n = 1
# [13] = tested on: CASK; conditions: concentration: 1 μM, replicates: in singlicate, n = 1
# [14] = tested on: T1, CDC2L1; conditions: concentration: 1 μM, replicates: in singlicate, n = 1
# T1 construct: gene CDK11B
# [15] = tested on: CDC2L2; conditions: concentration: 1 μM, replicates: in singlicate, n = 1
# [16] = tested on: T2, CDC2L5; conditions: concentration: 1 μM, replicates: in singlicate, n = 1
# T2 construct: gene CDK13
# [17] = tested on: T3, CDK11; conditions: concentration: 1 μM, replicates: in singlicate, n = 1
# T3 construct: gene CDK19
# [18] = tested on: CDK2; conditions: concentration: 1 μM, replicates: in singlicate; n = 1
# [19] = tested on: CDK3; conditions: concentration: 1 μM, replicates: in singlicate; n = 1
# [20] = tested on: CDK4-cyclinD1; conditions: concentration: 1 μM, replicates: in singlicate, n = 1
# 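Further: KINOMEscan kinase panel screen.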
compound,measurement,setting,value
NCC(NC(=O)c1cc(-c2cn[nH]c2)c(-c2ccnc3[nH]ccc23)s1)c1ccccc1.O=C(O)C(F)(F)F.O=C(O)C(F)(F)F (centres unmarked) [GSK1325775],%Inh,[1],94.6%
same,%Inh,[2],49%
same,%Inh,[3],50%
same,%Inh,[4],33%
same,%Inh,[5],41%
same,%Inh,[6],0%
same,%Inh,[7],12%
same,%Inh,[8],35%
same,%Inh,[9],30%
same,%Inh,[10],0%
same,%Inh,[11],76%
same,%Inh,[12],67%
same,%Inh,[13],23%
same,%Inh,[14],0%
same,%Inh,[15],11%
same,%Inh,[16],32%
same,%Inh,[17],34%
same,%Inh,[18],0%
same,%Inh,[19],0%
same,%Inh,[20],48%
Fc1ccc(-c2nn3c(OCC(F)(F)F)cccc3c2-c2ccncc2)cc1 [GW514784],%Inh,[1],99%
same,%Inh,[2],0%
same,%Inh,[3],7%
same,%Inh,[4],0%
same,%Inh,[5],0%
same,%Inh,[6],0%
same,%Inh,[7],0%
same,%Inh,[8],0%
same,%Inh,[9],22%
same,%Inh,[10],0%
same,%Inh,[11],8%
same,%Inh,[12],9%
same,%Inh,[13],7%
same,%Inh,[14],0%
same,%Inh,[15],11%
same,%Inh,[16],0%
same,%Inh,[17],3%
same,%Inh,[18],0%
same,%Inh,[19],0%
same,%Inh,[20],46%
O=c1cc(N2CCOCC2)nc2n(Cc3cccc(C(F)(F)F)c3)ccn12 [GSK2297543],%Inh,[1],13%
same,%Inh,[2],36%
same,%Inh,[3],6%
same,%Inh,[4],0%
same,%Inh,[5],4%
same,%Inh,[6],0%
same,%Inh,[7],0%
same,%Inh,[8],0%
same,%Inh,[9],4%
same,%Inh,[10],0%
same,%Inh,[11],3%
same,%Inh,[12],0%
same,%Inh,[13],9%
same,%Inh,[14],0%
same,%Inh,[15],18%
same,%Inh,[16],0%
same,%Inh,[17],3%
same,%Inh,[18],0%
same,%Inh,[19],0%
same,%Inh,[20],0%
Cl.Cl.Cl.Fc1ccc(-c2ncn(C3CCNCC3)c2-c2ccnc(Nc3ccccc3)n2)cc1 [SB-238039],%Inh,[1]; 1 µM,88% and 65%
same,%Inh,[2]; 1 µM,0% and 42%
same,%Inh,[3]; 1 µM,0% and 9%
same,%Inh,[4]; 1 µM,9% and 0%
same,%Inh,[5]; 1 µM,7% and 0%
same,%Inh,[6],0%
same,%Inh,[7],0%
same,%Inh,[8],0%
same,%Inh,[9],0%
same,%Inh,[10]; 1 µM,18% and 26%
same,%Inh,[11],0%
same,%Inh,[12],0%
same,%Inh,[13]; 1 µM,16% and 0%
same,%Inh,[14]; 1 µM,99.4% and 98.5%
same,%Inh,[15]; 1 µM,99.8% and 98.2%
same,%Inh,[16]; 1 µM,32% and 16%
same,%Inh,[17]; 1 µM,0% and 2%
same,%Inh,[18],0%
same,%Inh,[19],0%
same,%Inh,[20]; 1 µM,0% and 15%
NS(=O)(=O)c1cccc(-c2ccc3nccc(-c4cccc(S(N)(=O)=O)c4)c3c2)c1 [GW867253],%Inh,[1],17%
same,%Inh,[2],0%
same,%Inh,[3],0%
same,%Inh,[4],0%
same,%Inh,[5],0%
same,%Inh,[6],0%
same,%Inh,[7],0%
same,%Inh,[8],0%
same,%Inh,[9],0%
same,%Inh,[10],0%
same,%Inh,[11],13%
same,%Inh,[12],19%
same,%Inh,[13],30%
same,%Inh,[14],0%
same,%Inh,[15],0%
same,%Inh,[16],0%
same,%Inh,[17],13%
same,%Inh,[18],0%
same,%Inh,[19],22%
same,%Inh,[20],0%
[2H]C([2H])(c1cccc(C(F)(F)F)c1C)n1ccn2c(=O)nc(N3CCOCC3)cc12 [GSK2336394],%Inh,[1],52%
same,%Inh,[2],26%
same,%Inh,[3],0%
same,%Inh,[4],0%
same,%Inh,[5],0%
same,%Inh,[6],0%
same,%Inh,[7],0%
same,%Inh,[8],7%
same,%Inh,[9],3%
same,%Inh,[10],16%
same,%Inh,[11],0%
same,%Inh,[12],0%
same,%Inh,[13],8%
same,%Inh,[14],0%
same,%Inh,[15],17%
same,%Inh,[16],0%
same,%Inh,[17],5%
same,%Inh,[18],0%
same,%Inh,[19],1%
same,%Inh,[20],0%
Cc1cn2c(=O)cc(N3CCOCC3)nc2n1Cc1cccc(Cl)c1Cl [GSK2334006],%Inh,[1],4%
same,%Inh,[2],40%
same,%Inh,[3],14%
same,%Inh,[4],30%
same,%Inh,[5],12%
same,%Inh,[6],0%
same,%Inh,[7],0%
same,%Inh,[8],10%
same,%Inh,[9],32%
same,%Inh,[10],0%
same,%Inh,[11],30%
same,%Inh,[12],32%
same,%Inh,[13],20%
same,%Inh,[14],0%
same,%Inh,[15],6%
same,%Inh,[16],0%
same,%Inh,[17],11%
same,%Inh,[18],17%
same,%Inh,[19],25%
same,%Inh,[20],0%
Cc1c2ccc(N(C)c3ccnc(Nc4cccc(S(N)(=O)=O)c4)n3)cc2nn1Cc1ccccc1.Cl.Cl [GW787226],%Inh,[1],0%
same,%Inh,[2],0%
same,%Inh,[3],0%
same,%Inh,[4],11%
same,%Inh,[5],2%
same,%Inh,[6],0%
same,%Inh,[7],0%
same,%Inh,[8],0%
same,%Inh,[9],0%
same,%Inh,[10],16%
same,%Inh,[11],0%
same,%Inh,[12],0%
same,%Inh,[13],9%
same,%Inh,[14],66%
same,%Inh,[15],76%
same,%Inh,[16],0%
same,%Inh,[17],9%
same,%Inh,[18],0%
same,%Inh,[19],3%
same,%Inh,[20],0%
NS(=O)(=O)CCc1cccc(Nc2nccc(-c3c(-c4cccc(NC(=O)c5c(F)cccc5F)c4)nn4ccccc34)n2)c1 [GSK336735],%Inh,[1],77%
same,%Inh,[2],0%
same,%Inh,[3],29%
same,%Inh,[4],0%
same,%Inh,[5],53%
same,%Inh,[6],0%
same,%Inh,[7],0%
same,%Inh,[8],4%
same,%Inh,[9],14%
same,%Inh,[10],0%
same,%Inh,[11],0%
same,%Inh,[12],8%
same,%Inh,[13],7%
same,%Inh,[14],11%
same,%Inh,[15],35%
same,%Inh,[16],0%
same,%Inh,[17],14%
same,%Inh,[18],0%
same,%Inh,[19],21%
same,%Inh,[20],0%
NS(=O)(=O)c1cccc(-c2ccc3ncc(N4CCOCC4)nc3c2)c1 [GSK1535721],%Inh,[1],0%
same,%Inh,[2],7%
same,%Inh,[3],18%
same,%Inh,[4],15%
same,%Inh,[5],12%
same,%Inh,[6],0%
same,%Inh,[7],2%
same,%Inh,[8],21%
same,%Inh,[9],17%
same,%Inh,[10],0%
same,%Inh,[11],11%
same,%Inh,[12],12%
same,%Inh,[13],1%
same,%Inh,[14],6%
same,%Inh,[15],34%
same,%Inh,[16],0%
same,%Inh,[17],7%
same,%Inh,[18],0%
same,%Inh,[19],0%
same,%Inh,[20],0%
